# MmCpn inh = M. maripaludis TRiC chaperonin inhibition; purified Mm-Cpn ATPase, ADP Transcreener TR-FRET; Potency, µM (highest dose often 76.9 µM), inactives show top-dose activity, negative = inhibition, actives largely listed as inhibitors; 330,000 tested, 0.031% active; AID 504842; note: potency is the fitted concentration of half-maximal effect; nearly all actives have a fitted effect of over 80% in size
#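 Measured: ADP formation by purified Mm-CPN. Conditions: 25 nM protein, 10 uM ATP, Tris pH 7.4 with Mg2+, K+ and DTT, 37°C for 30 min. Detection: Transcreener HTRF after 30 min at room temperature.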
# Sfp inh = inhibitors of Bacillus subtilis Sfp phosphopantetheinyl transferase. Q9F4F7. Biochemical Sfp PPTase activity, qHTS. Potency, µM, inactives show largest response in the series, negative = inhibition, hits mostly inhibitors. 310,000 tested, 3.5% active. AID 1490;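 note: the enzyme is Sfp with the accession as filed and its product quenches rhodamine fluorescence; potency is the fitted concentration of half-maximal effect; 0% = enzyme reaction without inhibitor and -100% = no enzyme wells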
#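 Sfp 15 nM + cpd, 15 min RT; start w/ rhodamine-CoA 5 uM, BHQ-2-YbbR 12.5 uM (final); 50 mM Hepes pH 7.6, 10 mM MgCl2, 0.01% NP-40, 0.01% BSA; read 525/598 nm at 0 and 30 min.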
# G9a inh = blocks human histone lysine methyltransferase G9a. Q96KQ7. G9a H3K9 monomethylation, AlphaScreen, 2 h. Potency, µM (highest dose often 102 µM), without a hit: top-dose activity, negative = inhibition, usual class: inhibitors. 350,000 tested, 8.8% active; note: potency is the fitted concentration of half-maximal effect; nearly all actives have a fitted effect of over 75% in size
# Target sequence (Q96KQ7 913-1193 limits assumed): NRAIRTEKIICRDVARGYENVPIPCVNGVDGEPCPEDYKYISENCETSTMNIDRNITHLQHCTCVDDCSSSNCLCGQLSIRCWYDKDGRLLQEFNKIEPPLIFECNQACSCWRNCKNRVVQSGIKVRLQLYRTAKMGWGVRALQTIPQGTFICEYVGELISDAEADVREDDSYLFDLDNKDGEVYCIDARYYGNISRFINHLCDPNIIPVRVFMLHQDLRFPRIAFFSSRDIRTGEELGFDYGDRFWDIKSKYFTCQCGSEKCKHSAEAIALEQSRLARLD
#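 G9a (20 nM) was preincubated 15 min with compound, then reacted 2 h at room temperature with 500 nM biotin-H3K9 peptide and 20 µM SAM. Monomethyl-H3K9 detected by AlphaScreen using anti-H3K9me1 antibody.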
# PLK1 PBD inh = inhibitors of human PLK1 polo-box domain binding; Plk1 PBD binding of FITC phosphopeptide, fluorescence polarization; Potency, µM, without a hit: max response, negative = inhibition, usual class: inhibitors; 360,000 tested, 2.8% active; AID 720504; note: potency is the fitted concentration of half-maximal effect; series mostly up to about 57 µM; nearly all actives have a fitted effect of over 65% in size
# CCT chaperon mod = cytosolic chaperonin activity modulation; AID 651819; activity change, % (concentration not given with the values), hits read low; purified chaperonin ATPase assay, HTRF ADP detection, 30 min; 360,000 tested, 0.3% active; in the data active = activity change below about -30%
#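 First, chaperonin was dispensed at 40 nM or 20 nM final depending on batch activity. Next, compounds were pinned at 76 uM and ATP added at 10 uM. After 30 min at 37 °C, ADP detection reagents ran 30 min at ambient temperature.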
# VDR inhibitor = inhibitors of human vitamin D receptor; 400,000 tested, 0.93% active; Potency, µM, without a hit: max response, negative = inhibition, hits mostly inhibitors; AID 504847; VDR-SRC2-3 peptide fluorescence polarization, 2 h; note: potency is the fitted concentration of half-maximal effect
# Target sequence (P11473 whole entry, looked up): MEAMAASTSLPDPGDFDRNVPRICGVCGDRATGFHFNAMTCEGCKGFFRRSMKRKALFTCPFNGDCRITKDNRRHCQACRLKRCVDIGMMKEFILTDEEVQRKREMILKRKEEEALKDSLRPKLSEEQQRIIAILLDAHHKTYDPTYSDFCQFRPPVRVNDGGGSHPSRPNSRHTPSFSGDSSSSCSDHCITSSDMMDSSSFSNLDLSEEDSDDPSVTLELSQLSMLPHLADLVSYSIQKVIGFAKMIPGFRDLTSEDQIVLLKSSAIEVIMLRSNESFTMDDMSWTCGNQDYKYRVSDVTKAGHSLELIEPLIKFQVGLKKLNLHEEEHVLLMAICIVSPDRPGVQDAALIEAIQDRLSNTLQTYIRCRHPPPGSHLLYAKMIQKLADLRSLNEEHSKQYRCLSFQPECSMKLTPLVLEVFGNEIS
#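 FP read-out; VDR + SRC2-3 coactivator peptide; 23 nl compound by pintool; 2 h RT incubation; reagents held at 4 deg C, protected from light.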
# Numbers without * were called inactive; ? = inconclusive; · = no result shown; ! = a repeat was not active; [ ] = remark or other dose. In the library only some 10% were active in any assay of this set; here they are far more common. Unless noted, calls come from the whole dose curve; as a rule, active = well fitted curve in the direction sought with a large enough effect; inconclusive = small, poorly fitted or top-dose-only effect, or another doubt; inactive = no such curve, though single readings can be large; an effect the other way counts as inactive or inconclusive. Unless noted, % is set by controls: 0 for no effect and ±100 for the full control effect.
SMILES,MmCpn inh,Sfp inh,G9a inh,PLK1 PBD inh,CCT chaperon mod,VDR inhibitor
Cc1ccc(-n2c(=S)[nH]c3sc4c(c3c2=O)CCc2ccccc2-4)cc1,-1%,13%,5%,30µM*,0,-20%
COc1ccc(-c2cc(C(=O)O)c3c(C)nn(-c4ccccn4)c3n2)cc1,-3%,0%,?,-2%,-2,0%
C=CCN1C(c2ccc(Br)cc2)=CS/C1=C(/C#N)c1nnc(N2CCOCC2)n1-c1ccccc1,1%,79µM*,?,-13%,1,-5%
Cc1cc(C)cc(NC(=O)c2sc3nc(-c4ccccc4)cn3c2C)c1,·,·,5%[59 µM],·,·,-4%
Cc1cc(Cl)nc(-n2nc(C)cc2C)n1,1%,2%,?,-6%,0,-12%
Clc1ccc(-c2nnc(SCc3nc4ccccc4[nH]3)o2)c(Cl)c1,-2%,-17%,8.9µM*,-8%,-5,-10%
CCc1cccc(C)c1NC(=O)C(C)Sc1nc2c(c(=O)[nH]1)CCCC2 (configuration not stated),·,·,-2%[59 µM],·,·,10%
C=CCNC(=O)/C(=C\c1ccc(OC)cc1)NC(=O)c1ccc([N+](=O)[O-])cc1,2%,-8%,-6%,-8%,-35*,-19%
O=C1COc2ccc(C(=O)COC(=O)c3ccc(Cl)cc3[N+](=O)[O-])cc2N1,-1%,·,45µM*,-1%,-3,4%
CC(C)Oc1ccc(CNC(=O)CCCn2c(=O)c3cccn3c3ccccc32)cc1,·,·,-26%[59 µM],·,·,-13%
CCCN1C(=O)C(=O)c2cc(C)ccc21,1%,·,·,-16%,-1,-8%
Cc1ccccc1OCC(=O)N(Cc1ccc(N(C)C)cc1)C1CCS(=O)(=O)C1 (configuration not stated),-2%,6%,32µM*,-9%,1,-1%
COc1ccc(C2c3c(-c4ccccc4)n[nH]c3C(=O)N2c2ccc(C(=O)O)cc2)c(OC)c1 (configuration not stated),·,·,1%[59 µM],·,·,-23%
Cc1ccc(N2C(S)=C(C#N)C(=O)NC2c2ccco2)cc1 (configuration not stated),-3%,-87%,28µM*,-28%,1,40µM*
CCSC1(SCC)N=C(N)C2(C#N)C(c3ccccc3)NC(C)=C(C)C12C#N (configuration not stated),-1%,29%,-24%[12.7 µM],-9%,0,14%
O=c1cc(-c2ccc(O)cc2)oc2cc(O[C@@H]3O[C@H](CO)[C@H](O)[C@H](O)[C@H]3O)cc(O)c12,·,6%,·,·,·,6%
Cc1ccc(NP(=O)(c2ccc(N(C)C)cc2NC(=O)c2cccs2)N2CCOCC2)cc1Cl (configuration not stated),1%,6%,79µM*,-1%,0,8%
CCOC(=O)C1CCCN(C(=O)c2ccc(Cl)cc2)C1 (configuration not stated),-1%,27%,79µM*,10%,2,15%
FCCCOc1ccc(-c2nccc(-c3ccccn3)n2)cc1,-1%,-16%,160%,-11%,-1,1%
Cc1ccc(NC(=O)Nc2nnc(N3CCCC3)s2)c(C)c1,·,·,-34%[59 µM],·,·,16%
COc1ccc(C2NC(=S)NC3=C2CCc2cc(OC)ccc23)cc1 (configuration not stated),1%,-11%,40µM*,?,0,?
CC1(C)Cc2c(C#N)c(NCC3CCCO3)nc(-c3ccco3)c2CO1 (configuration not stated),-1%,7.9µM*,10µM*,-10%,-4,0%
CCN(CC)c1ccc(N=Cc2cc(Br)ccc2O)cc1,-15%,63µM*,14µM*,-5%,-2,?
COc1ccc(S(=O)(=O)N(C(=O)c2ccncc2)c2ccc3oc4c(c3c2)CCCC4)cc1,1%,7%,-17%[59 µM],2%,-42*,-4%
COCCNC(=O)/C(C#N)=C/c1c(N2CCN(c3ccc(OC)cc3)CC2)nc2c(C)cccn2c1=O,-3%,-13%,28µM*,-5%,3,-5%
SMILES,MmCpn inh,Sfp inh,G9a inh,PLK1 PBD inh,CCT chaperon mod,VDR inhibitor
CCOc1ccc(C(=O)N2CCCCCC2)cc1,-2%,8%,2%[12.7 µM],-10%,-3,4%
CN1C2CCC1/C(=C\c1ccccc1F)C(=O)/C2=C/c1ccccc1F,0%,3%,50µM*,-21%,3,-6%
COc1cc(NS(=O)(=O)c2ccc3c(c2)CCCN3C(C)=O)cc(OC)c1OC,·,·,9%[59 µM],·,·,5%
COc1ccc(Oc2ncc3nc(-c4ccccc4)c(=O)n(CCC#N)c3n2)cc1,·,1%,1%[12.7 µM],·,·,-1%
Cc1cc2nc(-c3cccc(NC(=O)CSc4ccc(Cl)cc4)c3)oc2cc1C,·,·,-1%[59 µM],·,·,-11%
CC(NC(=O)Nc1ccc([N+](=O)[O-])cc1)C(c1ccccc1)N1CCOCC1 (configuration not stated),-1%,?,40µM*,-13%,-3,-1%
COc1ccc(C(c2nnnn2Cc2ccccc2)N2CCN(C(=O)c3ccco3)CC2)cc1OC (configuration not stated),0%,7%,-5%[59 µM],-5%,-4,-6%
COc1cc(/C=C/C(=O)c2c(O)cc(C)oc2=O)cc(OC)c1O,-2%,-23%,45µM*,-2%,0,22µM*!
COC(=O)[C@@]1(Cc2ccc(OC)cc2)[C@H]2c3cc(C(=O)N(C)C)n(C)c3C[C@H]2CN1C(=O)c1ccccc1,·,7%,·,·,·,·
N=C1/C(=C\c2ccc(SCc3ccccc3)o2)C(=O)N=C2SC(CC(=O)N3CCOCC3)=NN12,2%,-21%,?,?,-1,-3%
CC1CCCN(S(=O)(=O)c2ccc(NC(=O)c3nc(SC(C)C)ncc3Cl)cc2)C1 (configuration not stated),·,·,-37%[59 µM],·,·,0%
COc1ccc(NC(=O)c2ccc(NC(=O)c3nc4nc(C)cc(C)n4n3)cc2)cc1,0%,·,35µM*,1%,-1,13%
N#Cc1nc(-c2ccccc2F)oc1N1CCCC1,3%,12%,?,-5%,0,16%
CCOc1ccc(CCNC(=O)c2oc(=O)c3ccccc3c2-c2ccc(C)cc2)cc1OCC,·,·,?,·,·,-9%
